Compound activity from PubChem BioAssay.
An excerpt weighted towards active compounds, which were near 4% of everything screened.
BoNT-A LC inh2: inhibitors of Botulinum neurotoxin A light chain protease | multiplex microsphere protease substrate cleavage, flow cytometry | inhibition, % at 10 µM | 360,000 tested, 0.17% active; note: plate controls were buffer without enzyme for full effect and enzyme alone for no effect
BoNT F protease: inhibitors of Botulinum neurotoxin F light chain protease. inhibition, % at 10 µM. 360,000 tested, 0.22% active. Multiplex microsphere protease cleavage assay, flow cytometry; in the data active = inhibition above about 35%, passing the limit was not always enough; inconclusive = no clear call, values can overlap the other calls; note: plate controls were buffer without enzyme for full effect and enzyme alone for no effect
VHR inh abs: DUSP3 (human) phosphatase inhibition | AID 1654 | recombinant VHR phosphatase, pNPP absorbance | inhibition, % at 13.3 µM | 290,000 tested, 0.52% active; in the data active = inhibition above about 50%
Target sequence (P51452 whole entry, looked up): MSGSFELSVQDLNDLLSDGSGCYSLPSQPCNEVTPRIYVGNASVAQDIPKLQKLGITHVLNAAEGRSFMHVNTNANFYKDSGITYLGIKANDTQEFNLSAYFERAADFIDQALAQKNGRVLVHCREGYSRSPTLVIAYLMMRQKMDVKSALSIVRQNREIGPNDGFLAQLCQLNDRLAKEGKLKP
Autofluor counter: flagged as autofluorescent in microsphere protease counterscreen. compound autofluorescence counterscreen, microsphere flow cytometry; stronger effect = higher value. fluorescence intensity (concentration not given with the values). 360,000 tested, 3.1% active. AID 624483; in the data active = fluorescence intensity above about 16000; inconclusive = no clear call, values can overlap the other calls
MazF activator: MazEF (E. coli) toxin RNase activation; FAM/BHQ RNA-DNA oligo cleavage fluorescence, 5 h; activation, % at 20 µM; 350,000 tested, 0.32% active; AID 504720; in the data active = activation above about 50%
Target sequence (P0AE70 whole entry, looked up): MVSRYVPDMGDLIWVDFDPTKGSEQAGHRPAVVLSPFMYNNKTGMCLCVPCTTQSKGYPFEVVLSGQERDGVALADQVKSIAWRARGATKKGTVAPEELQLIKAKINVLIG
Anthrax LF prot: inhibitors of Bacillus anthracis lethal factor protease | 360,000 tested, 0.12% active | AID 588501 | multiplex microsphere protease cleavage assay, LF | inhibition, % at 10 µM | P15917; note: plate controls were buffer without enzyme for full effect and enzyme alone for no effect
* = called active by the depositor. Cut-off read from the data, not from the text of the source, unless noted: active = inhibition above about 30%; inconclusive = no clear call, values can overlap the other calls; inactive = below that.

Results for Nc1cc(=O)[nH]c(SCC(=O)N2CCc3ccccc3C2)n1 ?
BoNT-A LC inh2: -0.1; BoNT F protease: 1.1; VHR inh abs: -3.4; Autofluor counter: 20269*; MazF activator: -0.6; Anthrax LF prot: 0.1

How did O=C(O)c1ccc(NS(=O)(=O)c2ccc(Cl)cc2)cc1 do in these assays?
BoNT-A LC inh2: -1.2; BoNT F protease: -1.9; VHR inh abs: -7.0; Autofluor counter: 21092*; MazF activator: 4.2; Anthrax LF prot: -5.3

Results for O=C(O)CSc1ncnc2sc3c(c12)CCC3 ?
BoNT-A LC inh2: 0.5; BoNT F protease: -0.3; VHR inh abs: 35.7; Autofluor counter: 19351*; MazF activator: 4.5; Anthrax LF prot: -0.1

Results for CCCC(=O)NCCc1cc2cc(C)c(C)cc2[nH]c1=O ?
BoNT-A LC inh2: 1.1; BoNT F protease: 1.5; VHR inh abs: -7.5; Autofluor counter: 8950; MazF activator: 2.9; Anthrax LF prot: -0.2

How did O=C1NC(=O)N(CCC2=CCCCC2)C(=O)/C1=C/c1cccs1 do in these assays?
BoNT-A LC inh2: 11.9; BoNT F protease: 37.2*; VHR inh abs: 15.5; Autofluor counter: 3753; MazF activator: -4.8; Anthrax LF prot: inconclusive

What do the screens show for `CC(=O)Cn1cnc2c(cnn2-c2ccc(F)cc2)c1=O`?
BoNT-A LC inh2: -0.4; BoNT F protease: -9.3; Autofluor counter: 4218; MazF activator: -0.3; Anthrax LF prot: -2.9

Results for COc1cccc(OCC(O)CN2C(C)CCCC2C)c1 (centres undefined) ?
BoNT-A LC inh2: 0.0; BoNT F protease: 2.7; VHR inh abs: 21.3; Autofluor counter: 2112; MazF activator: -8.1; Anthrax LF prot: -3.2

Results for CCOC(=O)C1=c2s/c(=C\c3cccnc3)c(=O)n2C(N)=C(C(=O)OC)C1c1cccnc1 (centres undefined) ?
BoNT-A LC inh2: 0.3; BoNT F protease: 16.2; VHR inh abs: 52.3*; Autofluor counter: 4401; MazF activator: -12.2; Anthrax LF prot: -3.9

Results for COc1ccc(C(=O)CSc2nc3ccccc3n2CC(=O)NC(C)(C)C)cc1 ?
BoNT-A LC inh2: 0.7; BoNT F protease: -3.3; VHR inh abs: -6.1; Autofluor counter: 2924; MazF activator: 0.4; Anthrax LF prot: 0.7

What do the screens show for `c1ccc(-c2nn[nH]n2)cc1`?
BoNT-A LC inh2: inconclusive; BoNT F protease: inconclusive; VHR inh abs: -7.8; Autofluor counter: 4346; MazF activator: 5.0; Anthrax LF prot: -14.1

What do the screens show for `Cc1ccc(SCc2nc3ccccc3[nH]2)cc1`?
BoNT-A LC inh2: 4.2; BoNT F protease: 2.8; VHR inh abs: 10.6; Autofluor counter: 20672*; MazF activator: 4.4; Anthrax LF prot: 2.6

Results for CCOC(=O)c1[nH]c(C)c(C(=O)Nc2cccc(Cl)c2C)c1C ?
BoNT-A LC inh2: 2.6; BoNT F protease: 3.4; VHR inh abs: 31.9; Autofluor counter: 19613*; MazF activator: 0.0; Anthrax LF prot: -4.1

Results for CCOc1ccccc1NC(=O)CCS(=O)(=O)c1ccc(OC)cc1 ?
BoNT-A LC inh2: 0.3; BoNT F protease: 3.1; VHR inh abs: 11.6; Autofluor counter: 2236; MazF activator: 7.8; Anthrax LF prot: -0.5

Results for CN(Cc1ccccc1)Cc1nc2c(c(=O)n(C)c(=O)n2C)n1Cc1ccccc1Cl ?
BoNT-A LC inh2: -0.9; BoNT F protease: -6.9; VHR inh abs: 31.6; Autofluor counter: 10646; MazF activator: -5.7; Anthrax LF prot: -1.8

What do the screens show for `Cc1ccc(-c2nc3cc(N)ccc3o2)cc1`?
BoNT-A LC inh2: 0.5; BoNT F protease: -0.6; VHR inh abs: 2.6; Autofluor counter: 23399*; MazF activator: 2.1; Anthrax LF prot: -2.0

What do the screens show for `FC(F)(F)c1cc(CCN2CCNC[C@H]2Cc2cccc3ccccc23)cc(C(F)(F)F)c1`?
BoNT-A LC inh2: -0.1; BoNT F protease: -26.6; Autofluor counter: 5099; MazF activator: -3.9; Anthrax LF prot: -9.2

What do the screens show for `CC1=C(C(=O)N2CCOCC2)CC(CC(=O)NCC2CCCCC2)C(=O)N1CCCN1CCCC1=O` (centres undefined)?
BoNT-A LC inh2: 0.0; BoNT F protease: 3.4; Autofluor counter: 3626; MazF activator: 5.3; Anthrax LF prot: 7.0

What do the screens show for `Cc1ccc(S(=O)(=O)c2ccc([N+](=O)[O-])o2)cc1`?
BoNT-A LC inh2: 0.5; BoNT F protease: -1.3; Autofluor counter: 3530; MazF activator: 7.4; Anthrax LF prot: 1.3
